The supplement of paper PMC8285479
Where a name gives a salt, the structure may show the parent alone. ± gives the standard deviation of the averaged measurements. Over roughly 1,900 compounds, “normalised cell viability (NPI; 0 = phenylarsine oxide control, 1 = DMSO control)” has its median near 1; the lowest 2% begin near 0.039. Only a selection was taken, and the lowest values are over-represented in it overall.

Test system: NCI-H1944
Assay: normalised cell viability (NPI; 0 = phenylarsine oxide control, 1 = DMSO control) (fraction of DMSO control); NCI-H1944 is a non-small cell lung cancer line; higher = more viable cells (less compound toxicity)
Conditions: 6 days
[1] = glucocorticoid arm: hydrocortisone 2.75 uM co-treatment, compound 1 µM
[2] = glucocorticoid arm: hydrocortisone 2.75 uM co-treatment, compound 5 µM
[3] = glucocorticoid arm: hydrocortisone 2.75 uM pre-treated 2 days and continued, compound 1 µM
[4] = glucocorticoid arm: hydrocortisone 2.75 uM pre-treated 2 days and continued, compound 5 µM
[5] = glucocorticoid arm: vehicle, compound 1 µM
[6] = glucocorticoid arm: vehicle, compound 5 µM
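Also: CTB read-out in 384-well plates, triplicate wells, NPI normalised per plate against 1 µM phenylarsine oxide (0) and 0.1% DMSO (1) controls.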

Row | Structure (SMILES) | normalised cell viability [1] | normalised cell viability [2] | normalised cell viability [3] | normalised cell viability [4] | normalised cell viability [5] | normalised cell viability [6]
1 | C#C[C@]1(O)CC[C@H]2[C@@H]3CCC4=Cc5oncc5C[C@]4(C)[C@H]3CC[C@@]21C [Danazol] | 0.998 ± 0.001 | 1 ± 0.021 | 0.991 ± 0.022 | 1.01 ± 0.027 | 1.007 ± 0.0058 | 1.013 ± 0.0058
2 | C[C@]12CC[C@H](O)CC1=CC[C@@H]1[C@@H]2CC[C@]2(C)C(c3cccnc3)=CC[C@@H]12 [Abiraterone] | 1.043 ± 0.0058 | 1.18 ± 0.023 | 1.05 | 1.11 ± 0.025 | 0.848 ± 0.021 | 1.05 ± 0.011
3 | O=C(NCCCNc1nc(Nc2cccc(NC(=O)N3CCCC3)c2)ncc1I)c1cccs1 | 0.9797 ± 0.0095 | 0.993 ± 0.027 | 0.9587 ± 0.0025 | 1.05 ± 0.017 | 0.71 ± 0.01 | 0.3133 ± 0.0023
4 | c1ccc2c(-c3cnn4cc(-c5ccc(N6CCNCC6)cc5)cnc34)ccnc2c1 | 1.043 ± 0.0058 | 0.832 ± 0.14 | 1.04 ± 0.01 | 1.09 ± 0.021 | 1.01 ± 0.011 | 0.0214 ± 0.0048
5 | Nc1ncnc2c1nc(Br)n2C1OC2COP(=O)(O)O[C@@H]2C1O (stereo not given in full) [8-Bromo-cAMP sodium] | 0.9863 ± 0.004 | 0.901 ± 0.017 | 0.983 ± 0.001 | 0.96 ± 0.016 | 0.9617 ± 0.0067 | 0.9647 ± 0.0093
6 | Cc1nn(-c2ccccc2)c(C)c1C=NN1CCN(Cc2ccccc2)CC1 | 1.01 ± 0.01 | 0.991 ± 0.05 | 1.02 ± 0.011 | 0.9927 ± 0.0078 | 0.9987 ± 0.0023 | 0.996 ± 0.013
7 | CNC(CC(=O)O)C(=O)O [NMDA (N-Methyl-D-aspartic acid)] | 1.006 ± 0.0069 | 1.03 ± 0.037 | 1.01 ± 0.032 | 1.01 ± 0.013 | 1.003 ± 0.0058 | 0.9973 ± 0.0025
8 | FC(F)(F)c1cc(COC2CCCNC2c2ccccc2)cc(C(F)(F)F)c1 [L-733,060 hydrochloride] | 0.9863 ± 0.0067 | 0.843 ± 0.034 | 1 ± 0.014 | 0.993 ± 0.076 | 0.9957 ± 0.0067 | 0.928 ± 0.076
9 | N/C(=N\C(=O)c1nc(Cl)c(N)nc1N)NCc1ccccc1 [Benzamil hydrochloride] | 1.023 ± 0.0058 | 1.04 ± 0.01 | 1.03 ± 0.011 | 1.05 ± 0.028 | 0.9897 ± 0.0045 | 1.02 ± 0.016
10 | N/C(=N\C(=O)c1nc(Cl)c(N)nc1N)NCc1ccc(Cl)c(Cl)c1 [3',4'-Dichlorobenzamil hydrochloride] | 0.99 ± 0.0089 | 0.0646 ± 0.03 | 0.998 ± 0.013 | 0.862 ± 0.014 | 0.98667 ± 0.00058 | 0.0118 ± 0.0064
11 | N=C(N)NC(=O)c1nc(Cl)c(N)nc1N [Amiloride hydrochloride] | 0.9737 ± 0.006 | 0.966 ± 0.023 | 0.991 ± 0.0052 | 0.992 ± 0.025 | 0.9947 ± 0.0084 | 1.003 ± 0.0064
12 | CCCCCCCCCCCCCCCCCC(=O)NCC(COP(=O)([O-])OCC[N+](C)(C)C)OCC (racemic) [rac-2-Ethoxy-3-octadecanamido-1-propylphosphocholine] | 1.017 ± 0.0058 | 1.04 ± 0.011 | 1.01 ± 0.011 | 1.04 ± 0.021 | 0.9997 ± 0.0091 | 1.002 ± 0.0067
13 | CCCCOc1cc(CC2CNC(=O)N2)ccc1OC (stereo not given) | 1.01 ± 0.01 | 1.01 ± 0.021 | 1.01 ± 0.011 | 1.01 ± 0.021 | 1.013 ± 0.0058 | 1.013 ± 0.0058
14 | COC(=O)C[C@](O)(CCCC(C)(C)O)C(=O)O[C@@H]1C(OC)=C[C@]23CCCN2CCc2cc4c(cc2[C@H]13)OCO4 [Omacetaxine mepesuccinate] | 0.00277 ± 0.001 | 1.08 ± 0.026 | 0.0391 ± 0.002 | 1.03 ± 0.021 | 0.00151 ± 0.00092 | 1.017 ± 0.0058
15 | O=c1[nH]c2cc(Cl)c(Cl)cc2[nH]c1=O [6,7-Dichloroquinoxaline-2,3-dione] | 1.01 ± 0.011 | 1.04 ± 0.011 | 1.003 ± 0.0061 | 1.04 ± 0.021 | 0.989 ± 0.007 | 1.002 ± 0.0068
16 | NC(=O)c1cc[n+](CC2=C(C(=O)O)N3C(=O)[C@@H](NC(=O)C(c4ccccc4)S(=O)(=O)[O-])[C@H]3SC2)cc1 (stereo not given in full) [Cefsulodin sodium salt hydrate] | 1.01 | 1.013 ± 0.0058 | 1.02 | 1.01 ± 0.014 | 0.997 ± 0.013 | 0.9997 ± 0.0096
17 | CCc1cnn2c(NCc3ccc[n+]([O-])c3)cc(N3CCCC[C@H]3CCO)nc12 | 0.0547 ± 0.0038 | 0.0409 ± 0.0039 | 0.144 ± 0.004 | 0.153 ± 0.0068 | 0.0139 ± 0.0022 | 0.00878 ± 0.0013
18 | Oc1cc2c(cc1O)C(c1ccccc1)CNCC2 (racemic) | 0.987 ± 0.014 | 0.982 ± 0.013 | 0.982 ± 0.023 | 0.972 ± 0.011 | 0.992 ± 0.0044 | 0.9913 ± 0.0021
19 | OC(CN1CCC(Cc2ccc(F)cc2)CC1)c1ccc(Cl)cc1 (stereo not given) [Eliprodil] | 0.9487 ± 0.0064 | 0.9277 ± 0.0051 | 0.9827 ± 0.0091 | 0.971 ± 0.0076 | 0.9973 ± 0.0046 | 0.9967 ± 0.0058
20 | Cc1ccc(NC(=O)c2ccc(CN3CCN(C)CC3)cc2)cc1Nc1nccc(-c2cccnc2)n1 [Imatinib Mesylate] | 1.05 ± 0.015 | 1.14 ± 0.021 | 1.05 ± 0.015 | 1.1 ± 0.032 | 1.01 ± 0.01 | 1.03 ± 0.011
21 | CC(=O)Nc1ccc(C(=O)Nc2ccccc2N)cc1 | 1.02 ± 0.011 | 1.063 ± 0.0058 | 1.033 ± 0.0058 | 1.06 ± 0.011 | 0.9833 ± 0.0057 | 0.906 ± 0.052
22 | Cc1cc(NC(=O)c2cccc(NC(=O)/C=C/CN(C)C)c2)ccc1Nc1nccc(-c2cccnc2)n1 | 0.989 ± 0.016 | 0.943 ± 0.017 | 1.007 ± 0.0058 | 0.917 ± 0.026 | 0.959 ± 0.011 | 0.702 ± 0.033
23 | Nc1ccccc1NC(=O)c1ccc(CNC(=O)OCc2cccnc2)cc1 [Entinostat (MS-275)] | 1.05 ± 0.015 | 0.184 ± 0.004 | 1.023 ± 0.0058 | 0.302 ± 0.018 | 0.866 ± 0.026 | 0.02 ± 0.0035
24 | COc1ccc(C(=O)NCc2cccnc2)cc1C(=O)NCc1cccnc1 [Picotamide] | 0.989 ± 0.017 | 0.992 ± 0.004 | 0.867 ± 0.26 | 1 ± 0.016 | 1.007 ± 0.0058 | 1.003 ± 0.0064
25 | CC(=O)Nc1ccc(C(=O)Nc2ccccc2N)cc1 [CI994 (Tacedinaline)] | 0.9813 ± 0.0093 | 1.03 ± 0.029 | 0.999 ± 0.012 | 1.02 ± 0.02 | 0.9707 ± 0.0072 | 0.9157 ± 0.008
